Screening data: PubChem, The Scripps Research Institute Molecular Screening Center
HTR5A inv ctr = HTR5A inverse agonists in luminescence cell assay, primary screen, counter-screen for OPRM1-OPRD1 heterodimer inverse agonist project, full-deck HTS; AID 504634, 2011; inhibition, % at 9.3 µM; 5-hydroxytryptamine receptor 5A (Homo sapiens), P47898; HTR5A cell line, inverse agonism; actives 0.083% (n = 340,000); in the data active = inhibition mostly above about 23%, no sharp cut-off; inactive = mostly below about 18%;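 also: 0% = cells with DMSO and 100% = no-cell wells with DMSO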
OPRM1-OPRD1 inv = inverse agonists of MOR-DOR heterodimerization, primary screen, cell-based, luminescence | Mu-type opioid receptor (Homo sapiens) + Delta-type opioid receptor (Homo sapiens), … | cell-based MOR-DOR heterodimer luminescence, inverse agonism | inhibition, % at 9.3 µM | actives 0.21% (n = 340,000); in the data active = inhibition above about 22%, passing the limit was not always enough;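 also: 0% = cells with DMSO and 100% = wells without cells with DMSO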
HTR5A ag ctr = HTR5A agonists in luminescence cell assay, primary screen, counter-screen for OPRM1-OPRD1 heterodimer agonist project, full-deck HTS; AID 504692, 2011; actives 0.61% (n = 340,000); activation, % at 9.3 µM; cell-based; in the data active = activation mostly above about 9.5%, no sharp cut-off; inactive = mostly below about 7.6%;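 also: 0% = cells with vehicle only and 100% = reference agonist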
MOR-DOR ag = agonists of OPRM1-OPRD1 heterodimerization, primary screen, cell-based, luminescence; Mu-type opioid receptor (Homo sapiens) + Delta-type opioid receptor (Homo sapiens), …; cells; activation, % at 9.3 µM; actives 0.3% (n = 340,000); AID 504326, 2011; in the data active = activation above about 18%;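 also: 0% = vehicle-treated cells and 100% = reference agonist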
Starred values were filed as active, the others as inactive. Hits are enriched below; roughly 1.1% of the tested compounds scored in any of these assays.

SMILES	HTR5A inv ctr	OPRM1-OPRD1 inv	HTR5A ag ctr	MOR-DOR ag
COc1ccc2nc(C)cc(N/N=C/c3ccc(F)cc3)c2c1	-29	-153	8	31*
COc1ccc(OC)c(S(=O)(=O)N(C)CC(=O)N2CCOCC2)c1	22	13	11*	-4
O=C(CCl)NN1C(=O)NC(c2ccccc2)(c2ccccc2)C1=O	2	14	-1	-3
O=C(NCCCN1CCOCC1)/C(=C/c1ccco1)NC(=O)c1ccccc1	22	5	-2	-1
Cc1ccccc1C(=O)O/N=C(\N)c1ccc([N+](=O)[O-])cc1	-32	-38	9.3*	8
N#Cc1c(-c2ccccc2)nc(SCc2cccc(Cl)c2)[nH]c1=O	-14	26	4	-6
COc1cccc(CNC(=O)CCS(=O)(=O)c2cccc3nonc23)c1	20	-3	13*	0
COC(CNC(=O)C1CCN(S(=O)(=O)c2cccc3nsnc23)CC1)OC	21	6	1	-1
O=C(O)c1ccccc1NS(=O)(=O)c1cccc(-n2sc3ccccc3c2=O)c1	-33	-19	12	4
COC(=O)[C@@]1(Cc2ccc(OC)cc2)[C@H]2c3cc(C(=O)N(C)C)[nH]c3C[C@H]2CN1C(=O)c1ccccc1	-9	19	14*	-3
COc1ccccc1NC(=O)CN1CCN(c2ccc(Cl)cc2)CC1	10	-5	-4	1
CCN(CC(=O)Nc1cc(Cl)ccc1Cl)C(=O)c1ccc(-n2cccn2)cc1	2	-9	-1	2
OCCN1CCN(c2ncnc3c2c(-c2ccccc2)cn3-c2ccc(F)cc2)CC1	44*	45*	-17	-10
CCCNc1c(NC(=O)C2CCC(C)CC2)c(=O)oc2ccccc12 (stereo not given)	-17	10	-2	-2
O=C(CN1CCN(S(=O)(=O)c2ccc(Cl)cc2)CC1)NC1CCCC1	0	3	0	-1
O=C(O/N=C1/CCSc2ccccc21)c1ccc(F)cc1	-50	-35	10*	6
CCOc1ccc(N(CC(=O)NCCc2ccccc2)C(=O)CCC(=O)Nc2nccs2)cc1	-11	-9	4	1
O=C(OCc1nc2ccccc2s1)c1ccc([N+](=O)[O-])o1	-24	-55	20*	9
CC(C)(C)c1ccc(C(=O)NCCNC(=O)c2ccco2)cc1	6	5	-7	-1
COC(=O)C1CC(O)C(O)C(O)C1 (stereo not given)	18	3	-1	-1
O=C(N/N=C/c1ccc([N+](=O)[O-])cc1)c1cc(-c2ccc3c(c2)OCO3)n[nH]1	-8	2	13*	0
Cc1cccc(NS(=O)(=O)c2cccc3cccnc23)n1	-40	0	13*	0
COc1ccc(C)cc1NC(=O)CSc1nnc(-c2cc3cccc(OC)c3o2)n1N	3	9	13*	-2
COc1ccc(CNC(=O)COC(=O)/C=C/c2ccc(Cl)cc2)cc1	10	11	-3	-2
Cc1oc2ccc(O)cc2c1C(=O)c1ccc([N+](=O)[O-])cc1	-30	-23	3	4
SMILES	HTR5A inv ctr	OPRM1-OPRD1 inv	HTR5A ag ctr	MOR-DOR ag
Cc1ccc(-c2nnc(SCC(=O)NCC3CCCO3)nc2-c2ccc(C)cc2)cc1 (stereo not given)	15	9	-6	-2
O=C(CSc1nc2ccc(NC(=O)CSc3nnnn3Cc3ccccc3)cc2s1)Nc1ccccc1	-32	-23	14*	4
Cc1oc(-c2ccc(Cl)cc2)nc1CN1CCC(C(=O)N2CCc3ccccc3C2)CC1	1	-12	0	2
O=C(CCl)N(C/C=C/c1ccccc1)c1ccc2c(c1)OCCO2	-180	-174	71*	38*
O=C(CN1CCN(S(=O)(=O)c2ccccc2)CC1)N1CCCCC1	-15	11	6	-3
COc1ccc(C(=O)c2no[n+]([O-])c2C(=O)c2ccc(OC)cc2)cc1	-56	-200	26*	40*
Oc1cccc(Nc2c3ccccc3nc3ccccc23)c1	-8	4	2	-1
Cc1cc(-n2c(SCC(=O)Nc3ccc(F)c(F)c3)nc3n[nH]c(C)c3c2=N)ccc1Cl	-40	-34	9.8*	6
CCO[C@@H]1OC(C(=O)N2CCOCC2)=C[C@H](c2coc3ccccc3c2=O)[C@H]1CCCO	5	14	-2	-2
NS(=O)(=O)c1ccc(NC(=O)COC(=O)c2cn(-c3ccccc3)nc2-c2ccc(F)cc2)cc1	-43	-19	12*	4
N#CC1=C(N)Oc2n[nH]c(-c3cccnc3)c2C1c1ccc([N+](=O)[O-])o1 (stereo not given)	-1	-14	1	3
CS(=O)(=O)c1nc(S(=O)(=O)c2ccc(Cl)cc2)c(NCCCn2ccnc2)s1	30	3	3	-1
